CYP2C19 act = human CYP2C19 activators, primary screen, biochemical, luminescence; 96,000 tested, under 10 active; recombinant CYP2C19, luciferin-H EGE luminescence; active compounds read high; 0 = fully inhibited enzyme, 1 = untreated enzyme; activation factor at 5 µM; AID 1025, 2008; Cytochrome P450 2C19 (Homo sapiens), P33261;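 active means activation factor of at least 2 at 5 µM in the primary screen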;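 further: 0 = wells with 2.5 mM tranylcypromine and 1 = vehicle-only wells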
Cav32 inh = Cav3.2 calcium influx blockers – cell-based, Fluo-4 calcium fluorescence, FDSS, MLSMR library, primary screen; B-score at 10 µM; actives 4% (n = 100,000); Cav3.2-expressing cells; active compounds read low; Voltage-dependent T-type calcium channel subunit alpha-1H (Homo sapiens), O95180;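 active means single-dose well whose peak fluorescence ratio is a statistical outlier from its plate by either plate-standardised score or position-corrected B-score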
CYP2C19 inh = blockers of cytochrome P450 2C19 activity – biochemical, luminescence, ADME assay, primary screen; CYP2C19 Supersomes, luciferin-H EGE luminescence, 30 min; inhibition, % at 5 µM; AID 778, 2007; actives 21% (n = 96,000);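 active means CYP2C19 inhibition above a set limit at 5 µM in the primary screen, cut at about 50% in these data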;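 further: plate controls were negative control wells for no effect and 2.5 mM tranylcypromine positive control for full effect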
CYP2C9 act = human CYP2C9 activators, primary screen, biochemical, luminescence; recombinant CYP2C9, luciferin-H conversion; active compounds read high; factor 1 = untreated enzyme, 0 = blocked; activation factor at 5 µM; actives 1.4% (n = 96,000); AID 1024, 2008;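 active means activation factor of 2 or more for CYP2C9 at a 5 µM dose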;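 further: 0 = sulfaphenazole-blocked wells and 1 = vehicle-only wells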
PTK2B oligo ant = antagonists of Pyk2 self-association, primary screen, Q293 cells, FERM NanoBiT luminescence, HTS | Protein-tyrosine kinase 2-beta (Homo sapiens), Q14289 | active compounds read low | z-score (the deposit names both 25 µM and 10 µM) | actives 0.83% (n = 99,000);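 active means Z-score of -3 or lower, scaled per plate to the spread of control and sample wells; inactive means z-score above -3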;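 further: negative z-score means lost luminescence so less FERM oligomerization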
CYP2C9 inh = blockers of cytochrome P450 2C9 activity – biochemical, luminescence, ADME assay, primary screen; P11712; CYP2C9 Supersomes, luciferin-H conversion; inhibition, % at 5 µM; actives 20% (n = 96,000);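 active means blocking of liver enzyme CYP2C9 beyond about 50% at 5 µM, limit read from the data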
Numbers without * were called inactive; . = no result given. A selection: hits, their analogues and other compounds. The true share with any hit is near 27%.

SMILES	CYP2C19 act	Cav32 inh	CYP2C19 inh	CYP2C9 act	PTK2B oligo ant	CYP2C9 inh
COc1ccc(CCN2C(=O)c3ccncc3C2=O)cc1OC	0.8	0.3	17	0.8	1.4	19
Cc1ccc(Cn2ccc(=O)c(OCc3ccccc3)c2C)cc1	0.6	1.4	44	0.7	0.31	28
COc1ccc(Cl)cc1S(=O)(=O)NCc1cccs1	0	0.01	97*	2.5*	-0.62	-149
Cc1nnc(-c2cnn(C)c2N)n1Cc1cccc(Cl)c1	0.9	0.93	9	1	1	4
CSC1=C(C#N)C(CC(C)C)C(C(C)=O)=C(C)N1 (stereo not drawn)	0.2	0.12	82*	0.5	-0.67	49
Cc1ccc(NC(=O)CCC(=O)OCC(=O)c2ccc(Oc3ccc([N+](=O)[O-])cc3)cc2)c(C)c1	0.9	0.0098	9	1.2	1.3	-16
CC1CCN(C(=O)CSc2nc3c(cnn3-c3ccc(Cl)cc3)c(=O)[nH]2)CC1	0.9	1	5	0.5	.	55*
O=C1C(c2ccncc2)=C(O)c2ccccc21	0.5	.	50	0.1	0.26	92*
COCCn1nnnc1C(c1cccs1)N1CCN(c2nc3ccccc3s2)CC1 (stereo not drawn)	0.2	-2.4	82*	0.1	-3.4*	89*
O=C(c1ccco1)N1CCN(CC(O)Cn2c3ccccc3c3ccccc32)CC1 (stereo not drawn)	0.2	-4.8*	83*	0.1	0.76	88*
CC(C)(C)C(=O)N1CCN(c2c(Cl)cccc2[N+](=O)[O-])CC1	0.4	-1.8	65*	0.1	-0.61	85*
CS(=O)(=O)N(CC(=O)NCc1ccncc1)c1cc(Cl)cc(Cl)c1	0	0.57	100*	0.1	0.4	87*
[C-]#[N+][C@H](O[C@@H]1O[C@H](CO)[C@@H](O)[C@H](O)[C@H]1O)c1ccccc1	.	-5.7*	.	.	.	.
Cc1ccc(OCCn2c(C3CC(=O)N(Cc4ccccc4)C3)nc3ccccc32)cc1 (stereo not drawn)	0.7	-7.3*	33	0.2	.	84*
CSc1nsc(SC)c1C(=O)N1CCN(S(=O)(=O)c2ccc(C)cc2)C1C(C)C (stereo not drawn)	.	-5.1*	.	.	-1.3	.
Cn1nc(C(=O)N2CCN(S(=O)(=O)c3ccccc3)CC2)c2ccccc2c1=O	1.1	-0.12	-6	1	-0.79	2
COc1ccc(-c2cc(-c3ccccc3)nc(SCC(=O)Nc3ncc(C)s3)c2C#N)cc1	.	.	.	.	-1.1	.
O=S(=O)(NCCc1cn2ccccc2n1)c1ccc2c(c1)OCCO2	0.3	0.02	70*	1.2	.	-18
COc1ccc2c(=O)c(-c3ccccc3)c(C)oc2c1	0.8	.	19	0.9	0	12
CC(NC(=O)c1ccco1)c1cccc2ccccc12 (stereo not drawn)	.	0.44	.	.	-0.55	.
CCOC(=O)N1CCN(C(=O)c2ccc3c(SCC(=O)O)c4c(nc3c2)CCC4)CC1	1	0.64	2	0.7	.	28
CCN(CC(=O)NC(=O)NCc1ccco1)Cc1nc2ccccc2c(=O)[nH]1	0.3	0.22	68*	0.6	0.18	45
CCCCNC(=O)C(c1ccc(-c2ccccc2)cc1)N(CCN1CCOCC1)C(=O)CCCCCN1C(=O)NC(c2ccc([N+](=O)[O-])cc2)C(C(=O)OCc2ccccc2)=C1C (stereo not drawn)	.	-0.74	.	.	.	.
Cc1ccc2oc(C(Cl)(Cl)Cl)cc(=O)c2c1	0.5	0.23	53*	0.6	0.35	44
O=C(O)C1CC(c2ccccc2F)=NO1 (stereo not drawn)	1	0.41	1	1	1.9	-1
SMILES	CYP2C19 act	Cav32 inh	CYP2C19 inh	CYP2C9 act	PTK2B oligo ant	CYP2C9 inh
O=C(CNC(=O)c1ccco1)OCc1cccc(Cl)c1	0.6	-0.24	43	0.9	0.19	7
CCC1Oc2ccccc2N(CC(=O)NCCCN2CCCCC2CC)C1=O (stereo not drawn)	1	-1	-1	1	-0.14	-5
COc1ccc(/C(O)=C2/C(=O)C(=O)N(CCN(C)C)C2c2ccc(OC)c(OC)c2)c(C)c1 (stereo not drawn)	.	0.11	.	.	1.8	.
Cc1ccc(SC(C)c2nc(-c3cccnc3)no2)cc1 (stereo not drawn)	0.3	0.044	67*	0.2	0.1	82*
CS(=O)(=O)NCCSc1nnnn1-c1ccccc1	0.5	0.027	52*	1.2	1.1	-17
Clc1cc(Cl)cc(CSc2nnc(-c3sccc3-n3cccc3)o2)c1	0.8	-0.68	24	0.9	-1.6	12
O=C(O)Cn1nnn(-c2ccccc2)c1=S	1.1	0.64	-6	1.1	0.18	-12
Cc1onc(-c2ccccc2Cl)c1C(=O)NCc1ccc(N2CCCC2=O)cc1	0.5	-2.9	53*	0.3	1.5	67*
N#CC1=C(N)Oc2c(ccc3cccnc23)C1c1cccnc1 (stereo not drawn)	.	.	.	.	-0.06	.
O=C(Cn1[nH]c(=O)c2ccccc2c1=O)NCc1cccnc1	0.9	0.21	11	0.4	0.04	63*
COc1ccc(NC(=O)CN2CCC(C)CC2)cc1	0.1	-0.42	89*	1	-0.79	3
CC(=O)Nn1cnc2c(c1=O)C1(CCCC1)Cc1ccccc1-2	0.1	-1.1	88*	0.4	-0.41	62*
COc1ccc(-c2nc(Cn3c(SCc4ccccc4F)nc4ccncc43)c(C)o2)cc1	0	-0.12	97*	0.3	.	73*
O=c1cc(N2CCC(Cc3ccccc3)CC2)[nH]c(=O)n1C1CCCCC1	0.8	-1	16	0.8	0.07	20
Cc1ccc2nc(SCC(=O)Nc3nnc(SCC(N)=O)s3)[nH]c2c1	1	1	4	0.7	0.99	32
NC(=O)c1cccc2c1C(=O)N(C1CCCCC1)C2	1	-0.15	-5	1	.	0
CCOc1cc(-c2nc3ccccn3c2NCC2CCCO2)ccc1O (stereo not drawn)	0.6	-1.1	37	0.2	0.41	75*
CN1CCN(Cc2c(O)ccc3occ(C(=O)c4ccccc4)c23)CC1	0	0.95	99*	0.9	4	8
CCCCN1CCc2c([nH]c3c(C)cccc23)C1=O	0.5	-2.2	46	0.5	0.54	48
CCN(CC)S(=O)(=O)c1cccc(-c2nnc(SCCOc3ccccc3)o2)c1	0.1	-4.2*	94*	1.4	-1.5	-38
COc1cccc(-c2nc(CS(=O)(=O)CC(=O)NCCCOC(C)C)c(C)o2)c1	0.9	-0.55	7	0.9	1.4	8
Cc1cc([N+](=O)[O-])nn1CC(=O)NCc1cccs1	0.8	-0.72	20	1.1	1.4	-14
Cc1noc(C)c1COC(=O)C1CC(O)CN1S(=O)(=O)c1ccc(Cl)cc1 (stereo not drawn)	0.3	1.3	71*	0.7	0.5	26
COc1cccc(S(=O)(=O)Nc2cccc(C(=O)N3CCCCCC3)c2)c1	.	.	.	.	1.1	.
O=C(CN1C(=O)COc2ccc(Cl)cc21)N1CCc2ccccc21	0.8	-0.0044	23	0.7	0.44	27
CC1CN=C(N(Cc2ccccc2)C(=O)Nc2ccccc2)S1 (stereo not drawn)	0.8	-8.4*	18	0.5	-0.01	47
